Drawing on PubChem BioAssay (Tox21), this text covers Potency for 31 molecules.

Values without a mark were called inactive. Records with an inconclusive call do not appear. Activity calls are given as the source filed them. Unless noted, calls come from the whole dose curve; as a rule, active = well fitted curve in the direction sought with a large enough effect in the repeat runs; inconclusive = weak or mixed curves; inactive = no such curve, though single readings can be large; an effect the other way counts as inactive or inconclusive.

A short description of assay [1]: Caspase-3/7 induction in HepG2 cells by small molecules, qHTS assay (AID 1346978). Note: nearly all actives have a fitted effect of over 15% in size. The essentials:
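Wild-type HepG2 cells (2,000/well) were settled 5 h at 37 C, 5% CO2, then exposed to compounds in DMSO for 17 h. Caspase-3/7 activity was read by luminescence 30 min after adding Caspase-Glo 3/7 reagent at room temperature.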
On the technique in general: Quantitative high-throughput screening tests each substance at several concentrations.

The nature of assay [2]: Caspase-3/7 induction in CHO-K1 cells by small molecules, qHTS cell viability counter screen (AID 1346979). Note: nearly all actives have a fitted effect of over 35% in size. The essentials: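 CellTiter-Fluor viability check, qHTS format: wild-type CHO-K1, 16hr compound treatment, 1hr reagent incubation, fluorescence read.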
Assay [3] can be described thus: Caspase-3/7 induction in CHO-K1 cells by small molecules, qHTS assay (AID 1346980). Note: nearly all actives have a fitted effect of over 15% in size. The essentials: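 Wild-type cells were seeded at 1,500 per well and settled 5 hr at 37 C, 5% CO2, then exposed to DMSO-dissolved compounds for 17 hr. Caspase-Glo 3/7 reagent was added, and luminescence was read after 30min at room temperature.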
The nature of assay [4]: Caspase-3/7 induction in HepG2 cells by small molecules, qHTS cell viability counter screen (AID 1346981). Note: series mostly up to about 92 µM; nearly all actives have a fitted effect of over 30% in size. The essentials: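 In this quantitative HTS counter screen, compounds delivered in DMSO were left on unmodified HepG2 cells for 16 hr at 37 C. Viability was then determined fluorometrically with CellTiter-Fluor, in parallel with caspase-3/7 induction in the same wells.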

Assay [5] deals with Nuclear receptor subfamily 1 group I member 2 (Homo sapiens) (UniProt O75469). Briefly: Human pregnane X receptor (PXR) small molecule agonists, qHTS assay (AID 1346982). Note: nearly all actives have a fitted effect of over 35% in size. Note: potency is the fitted concentration of half-maximal effect. The method, boiled down: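 Reporter HepG2 cells expressing PXR-Luc are cultured in charcoal-stripped FBS (5%), treated with compounds for 24 hr at 37 C, and assayed by ONE-Glo luminescence after 30 min at room temperature.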
Nuclear receptor subfamily 1 group I member 2 (Homo sapiens), sequence (O75469 whole entry, looked up): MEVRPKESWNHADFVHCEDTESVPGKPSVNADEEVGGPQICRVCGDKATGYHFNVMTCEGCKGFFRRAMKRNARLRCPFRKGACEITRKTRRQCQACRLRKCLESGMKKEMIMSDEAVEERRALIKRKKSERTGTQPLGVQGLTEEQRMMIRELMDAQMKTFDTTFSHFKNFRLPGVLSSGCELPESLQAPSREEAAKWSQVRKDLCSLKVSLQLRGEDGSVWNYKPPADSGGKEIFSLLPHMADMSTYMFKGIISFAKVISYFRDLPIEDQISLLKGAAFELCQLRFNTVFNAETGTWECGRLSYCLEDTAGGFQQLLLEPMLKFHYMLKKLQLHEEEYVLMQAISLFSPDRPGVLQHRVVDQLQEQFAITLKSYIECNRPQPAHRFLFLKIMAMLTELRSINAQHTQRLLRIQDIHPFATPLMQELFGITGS

Assay [6] addresses Acetylcholinesterase (Homo sapiens) (UniProt P22303). Briefly: Acetylcholinesterase (AChE) small molecule antagonists: colormetric cell-based qHTS assay (AID 1347395; calls by dose curve; note: nearly all actives have a fitted effect of over 30% in size; note: potency is the fitted concentration of half-maximal effect). The essentials:
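AChE inhibition read colorimetrically via DTNB–thiocholine in SH-SY5Y cells. Compound 30 min, substrate 90 min, both 37 C.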

The target is the same in assay [7]. In words: Acetylcholinesterase (AChE) small molecule antagonists: enzyme-based qHTS assay (AID 1347397; calls by dose curve; note: nearly all actives have a fitted effect of over 55% in size; note: potency is the fitted concentration of half-maximal effect). As to conditions: Potency: AChE enzyme activity inhibition. The essentials:
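Tox21 library chemicals are tested in qHTS format against recombinant human AChE. The enzyme, dispensed at 50 mU/mL, sits with compound for 30 min at room temperature. A DTNB–acetylthiocholine cocktail follows, and colour is read after 10 min.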

Assay [8] deals with Nuclear receptor subfamily 1 group I member 2 (Rattus norvegicus) (UniProt Q9R1A7). In words: Rat pregnane X receptor (rPXR) activation by small molecules, qHTS assay (AID 1346983). Note: potency is the fitted concentration of half-maximal effect; nearly all actives have a fitted effect of over 20% in size. As to conditions: rPXR luciferase reporter cells, One-Glo luminescence, 24 h; max activation: stronger effect = higher value. The method, boiled down:
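Cell-based rPXR luciferase reporter assay, 2,000 cells per well, rested 5hr at 37 C before compound addition in DMSO, then 24 hr at 37 C. One-Glo reagent was added and luminescence read after 30 min at room temperature.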

Assay [9] concerns the target Nuclear receptor subfamily 1 group I member 2 (Homo sapiens) (UniProt O75469). In words: Human pregnane X receptor (PXR) activation by small molecules, qHTS assay (AID 1346985). Note: nearly all actives have a fitted effect of over 40% in size. The method, boiled down: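 DPX-2 cells (HepG2 co-transfected with a PXR response element and a CYP3A4-promoter luciferase construct) were seeded at 2,000 per well, rested 5 hr at 37C, then exposed to DMSO-dissolved compounds for 24 hr. Activation was read as luciferase luminescence.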

Acetylcholinesterase (Homo sapiens), sequence (P22303 whole entry, looked up): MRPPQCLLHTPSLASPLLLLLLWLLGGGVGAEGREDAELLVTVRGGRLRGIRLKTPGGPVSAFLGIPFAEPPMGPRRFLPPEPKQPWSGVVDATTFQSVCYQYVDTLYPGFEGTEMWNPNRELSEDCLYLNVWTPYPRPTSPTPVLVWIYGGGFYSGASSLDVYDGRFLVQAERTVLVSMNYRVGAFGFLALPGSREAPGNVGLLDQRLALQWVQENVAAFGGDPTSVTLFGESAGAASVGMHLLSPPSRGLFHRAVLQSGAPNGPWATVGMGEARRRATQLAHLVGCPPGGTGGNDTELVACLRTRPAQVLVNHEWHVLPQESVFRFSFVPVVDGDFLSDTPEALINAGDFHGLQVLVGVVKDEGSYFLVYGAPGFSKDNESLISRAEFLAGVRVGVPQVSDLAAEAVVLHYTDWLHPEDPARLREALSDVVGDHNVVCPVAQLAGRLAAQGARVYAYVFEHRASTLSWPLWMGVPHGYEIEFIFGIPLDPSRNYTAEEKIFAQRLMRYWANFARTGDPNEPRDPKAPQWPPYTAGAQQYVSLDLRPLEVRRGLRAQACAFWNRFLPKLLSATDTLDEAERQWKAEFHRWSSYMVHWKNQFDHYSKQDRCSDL
Nuclear receptor subfamily 1 group I member 2 (Rattus norvegicus), sequence (Q9R1A7 whole entry, looked up): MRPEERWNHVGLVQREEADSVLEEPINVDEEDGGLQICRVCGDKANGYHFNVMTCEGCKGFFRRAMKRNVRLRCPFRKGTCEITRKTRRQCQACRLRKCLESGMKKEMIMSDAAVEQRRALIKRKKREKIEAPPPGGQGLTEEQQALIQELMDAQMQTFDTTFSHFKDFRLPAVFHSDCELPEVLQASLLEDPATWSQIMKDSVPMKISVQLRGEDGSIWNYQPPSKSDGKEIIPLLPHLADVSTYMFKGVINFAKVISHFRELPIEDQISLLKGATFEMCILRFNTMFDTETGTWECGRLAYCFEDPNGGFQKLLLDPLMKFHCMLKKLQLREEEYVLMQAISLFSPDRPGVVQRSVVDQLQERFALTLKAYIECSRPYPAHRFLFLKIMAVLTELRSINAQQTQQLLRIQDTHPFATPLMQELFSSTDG

`CNC(=O)O/N=C(\C)SC`: the Potency entry in [1], in [2], in [3], in [4] and in [5] was “inactive” throughout. Moreover, the Potency is 1.59 µM (active) in assay [6] and 2.83 µM (active) in [7].

For the molecule `NC(=S)C(N)=S`, the Potency entry in assay [1], in [2], in [3], in [4], in assay [5] and in [6] was “inactive” each time. Moreover, in assay [7], the Potency entry was “inactive”.

Take `OCCSCSCCO`: the Potency result in assay [1], in [2], in assay [3], in assay [4], in assay [5] and in assay [6] was “inactive” in each case. Further, in assay [7], the Potency result was “inactive”.

As to `Oc1c(Cl)cccc1Cl`, the Potency result in [1], in assay [2], in assay [3], in [4], in [5] and in assay [6] was “inactive” in each case. Also, in [7], the Potency entry was “inactive”.

For `C[C@]1(O)CC[C@H]2[C@@H]3CCC4=CC(=O)CC[C@]4(C)[C@@]3(F)[C@@H](O)C[C@@]21C`, the Potency entry in assay [1], in assay [2], in assay [3], in [4], in assay [6] and in [7] was “inactive” in each case. The Potency in [5] is 48.9 µM (active).

With `N#Cc1c(Cl)cccc1Cl`, the Potency result in assay [1], in [2], in assay [3], in [4], in [5] and in [6] was “inactive” each time. Also, in assay [7], the Potency result is “inactive”.

Turning to `ClCCOCOCCCl`, the Potency result in assay [1], in assay [2], in [3], in assay [4], in [5] and in assay [6] was “inactive” throughout. The Potency entry in assay [7] was “inactive”.

Turning to `CCCCOC(=O)c1ccccc1N`, the Potency result in [1], in assay [2], in assay [3], in assay [4], in assay [5] and in assay [6] was “inactive” each time. Moreover, the Potency result in assay [7] is “inactive”.

Consider `CC(CC(C#N)(c1ccccc1)c1ccccc1)N(C)C` (configuration not stated), for which the Potency result in [1], in assay [2], in assay [3], in assay [4], in [5] and in [6] was “inactive” in each case. The Potency entry in assay [7] was “inactive”.

Regarding `CC(C)COP(=O)(OCC(C)C)OCC(C)C`, the Potency entry in [1], in [2], in [3], in [4], in assay [5] and in assay [6] was “inactive” throughout. In assay [7], the Potency entry is “inactive”.

Regarding `CCCCOC(=O)c1ccccc1C(=O)O`, the Potency result in assay [1], in [2], in assay [3], in assay [4], in assay [5] and in [6] was “inactive” in each case. Besides, in [7], the Potency result was “inactive”.

Take `CCOP(=O)(OCC)OP(=O)(OCC)OCC`: the Potency result in assay [1], in [2], in assay [3], in assay [4], in [5] and in assay [6] was “inactive” in each case. For the same molecule, in assay [7], the Potency result is “inactive”.

In the case of `CCOP(=S)(OCC)Oc1ncn(-c2ccccc2)n1`, the Potency entry in assay [1], in assay [2], in assay [3] and in assay [4] was “inactive” throughout. Besides, the Potency in assay [5] is 27.3 µM (active); in assay [6] it was 31.7 µM (active); in [7], 71 µM (active).

Take `[Cl][Sn]([Cl])([Cl])[Cl]`: the Potency entry in [1], in [2], in assay [3], in [4], in assay [5] and in assay [6] was “inactive” each time. Also, the Potency result in assay [7] was “inactive”.

Consider `CCC/C(=N\OCC)C1=C(O)CC(CC(C)SCC)CC1=O` (configuration not stated), for which the Potency result in [1], in assay [2], in [3], in [4], in assay [6] and in [7] was “inactive” throughout. Also, the Potency in assay [5] is 48.9 µM (active).

Regarding `CC(=O)C(Cl)Cl`, the Potency entry in assay [1], in [2], in assay [3], in [4], in assay [5] and in assay [6] was “inactive” each time. Also, in [7], the Potency result is “inactive”.

With `C[N+](=O)[O-]`, the Potency result in [1], in [2], in assay [3], in [4], in assay [5] and in [6] was “inactive” throughout. Also, the Potency result in assay [7] is “inactive”.

Regarding `COC(=O)c1ccccc1S(=O)(=O)NC(=O)N(C)c1nc(C)nc(OC)n1`, the Potency entry in assay [1], in assay [2], in assay [3], in [4], in assay [5] and in assay [6] was “inactive” in each case. In assay [7], the Potency entry was “inactive”.

Consider `CC(C(O)c1ccccc1)N(C)C/C=C/c1ccccc1` (configuration not stated), for which the Potency result in assay [1], in assay [2], in assay [3], in assay [4], in assay [5] and in assay [6] was “inactive” throughout. Besides, in assay [7], the Potency entry is “inactive”.

For `CCCSC(=O)Cl`, the Potency entry in assay [1], in assay [2], in [3], in [4], in assay [5] and in assay [6] was “inactive” in each case. For the same molecule, the Potency entry in assay [7] was “inactive”.

Consider `CC1(C)COP(Oc2ccccc2)OC1`, for which the Potency entry in assay [1], in [2], in [3], in assay [4], in assay [5] and in [6] was “inactive” in each case. The Potency entry in assay [7] is “inactive”.

As for `CCC(C)n1c(=O)[nH]c(C)c(Br)c1=O` (configuration not stated), the Potency entry in [1], in [2], in assay [3], in [4], in assay [5] and in assay [6] was “inactive” throughout. For the same molecule, the Potency result in assay [7] was “inactive”.

In the case of `COC(=O)C1=CCCN(C)C1`, the Potency result in assay [1], in [2], in assay [3], in [4], in [5] and in assay [6] was “inactive” in each case. Also, the Potency entry in assay [7] is “inactive”.

For `CC(=O)[C@H]1CC[C@H]2[C@@H]3CC[C@H]4C[C@H](O)CC[C@]4(C)[C@H]3C(=O)C[C@]12C`, the Potency entry in [1], in assay [2], in assay [3], in assay [4], in assay [9] and in assay [6] was “inactive” in each case. For the same molecule, in [7], the Potency result is “inactive”. Further, the Potency in assay [8] was 11.2 µM (active).

In the case of `N#CCBr`, the Potency result in assay [1], in assay [2], in assay [3], in [4], in assay [5] and in assay [6] was “inactive” in each case. For the same molecule, the Potency result in assay [7] was “inactive”.

On to `N#Cc1ccncc1`, for which the Potency result in assay [1], in assay [2], in assay [3], in assay [4], in [5] and in assay [6] was “inactive” in each case. Also, the Potency result in [7] is “inactive”.

`CCCCC(=O)Cl`: the Potency entry in assay [1], in assay [2], in [3], in [4], in assay [5] and in [6] was “inactive” each time. The Potency entry in [7] was “inactive”.

With `CNC(=O)Oc1ccccc1C1OCCO1`, the Potency entry in [1], in [2], in assay [3], in [4], in [5] and in assay [6] was “inactive” in each case. Further, the Potency entry in assay [7] was “inactive”.

As to `CCCSP(=S)(OCC)Oc1ccc(Cl)cc1Cl` (configuration not stated), the Potency entry in [1], in assay [2], in [3], in assay [4], in [6] and in [7] was “inactive” throughout. For the same molecule, in assay [5], the Potency is 30.6 µM (active).

Turning to `O=c1oc2ccccc2c(O)c1C1CCCc2ccccc21` (configuration not stated), the Potency result in assay [1], in assay [2], in assay [3], in assay [4], in [6] and in assay [7] was “inactive” throughout.

With `c1coc(-c2nc3ccccc3[nH]2)c1`, the Potency result in assay [1], in assay [2], in [3], in [4], in [6] and in assay [7] was “inactive” each time. The Potency in [5] was 3.44 µM (active).
